Tests used:
Experiment in all cases: PBM binding z-score (relative to random genomic background probes); higher = stronger binding; sequences stand for … in GC…GCGATTGACAGCGTAGAATGAAGG
[1] = system: FXR:RXRa (NR concentration 270 nM, RXRa partner concentration 90 nM)
In short: (§1)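 Binding z-scores take random background probes as their reference. They come from custom Agilent 4×180K protein-binding microarrays incubated 1 h with ligand-free nuclear receptor dimers, with antibodies against each partner (one per run) detecting binding. Scanned fluorescence was regression-normalized.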

[2] = system: LXRa:RXRa (NR concentration 270 nM, RXRa partner concentration 90 nM)
In short: as §1

[3] = system: LXRa homodimer (NR concentration 270 nM)
In short: as §1

[4] = system: LXRb:RXRa (NR concentration 270 nM, RXRa partner concentration 90 nM)
In short: as §1

[5] = system: LXRb homodimer (NR concentration 270 nM)
In short: as §1

[6] = system: PPARa:RXRa (NR concentration 270 nM, RXRa partner concentration 90 nM)
In short: as §1

[7] = system: PPARg:RXRa (NR concentration 180 nM, RXRa partner concentration 90 nM)
In short: as §1

[8] = system: PPARg:RXRa 270nM:90nM, anti-RXR (NR concentration 270 nM, RXRa partner concentration 90 nM)
In short: as §1

[9] = system: PPARg:RXRa 30nM:10nM, anti-RXR (NR concentration 30 nM, RXRa partner concentration 10 nM)
In short: as §1

[10] = system: PPARg:RXRa 90nM:30nM, anti-RXR (NR concentration 90 nM, RXRa partner concentration 30 nM)
In short: as §1

[11] = system: PPARg:RXRa DBDmut IVT, anti-RXR (DBD mutation: RXRa K156A/R161A, NR concentration 270 nM, RXRa partner concentration 90 nM)
In short: as §1

[12] = system: PPARg:RXRa IVT, anti-PPARg (NR concentration 270 nM, RXRa partner concentration 90 nM)
In short: as §1

[13] = system: PPARg DBDmut:RXRa IVT, anti-PPARg (DBD mutation: PPARg1 K132A/R137A, NR concentration 270 nM, RXRa partner concentration 90 nM)
In short: as §1

[14] = system: PPARg DBDmut IVT, anti-PPARg (DBD mutation: PPARg1 K132A/R137A, NR concentration 270 nM)
In short: as §1

[15] = system: PPARg homodimer (NR concentration 180 nM)
In short: as §1

[16] = system: PXR:RXRa (NR concentration 270 nM, RXRa partner concentration 90 nM)
In short: as §1

[17] = system: PXR homodimer (NR concentration 270 nM)
In short: as §1

[18] = system: RARa:RXR (NR concentration 270 nM, RXRa partner concentration 90 nM)
In short: as §1

[19] = system: RARa homodimer (NR concentration 270 nM)
In short: as §1

[20] = system: RARb:RXRa (NR concentration 270 nM, RXRa partner concentration 90 nM)
In short: as §1

Row | Sequence | PBM binding z-score [1] | PBM binding z-score [2] | PBM binding z-score [3] | PBM binding z-score [4] | PBM binding z-score [5] | PBM binding z-score [6] | PBM binding z-score [7] | PBM binding z-score [8] | PBM binding z-score [9] | PBM binding z-score [10] | PBM binding z-score [11] | PBM binding z-score [12] | PBM binding z-score [13] | PBM binding z-score [14] | PBM binding z-score [15] | PBM binding z-score [16] | PBM binding z-score [17] | PBM binding z-score [18] | PBM binding z-score [19] | PBM binding z-score [20]
1 | ATATGTAGGTTACGTCCGGGTCATTCAGGCTATG | 2.37 | 4.62 | 1.21 | 3.12 | 0.722 | 4.6 | 5.86 | 5.24 | 2.88 | 4.48 | 7.35 | 7.47 | 4.19 | 3.42 | 3.1 | 3.87 | 2.03 | 4.08 | 0.587 | 2.47
2 | ATCGAAAGGTCGAAAGTGAGTATACCCACCCGAA | 3.56 | 3.24 | 0.172 | 2.67 | 0.816 | 3.74 | 2.17 | 2.5 | 1.05 | 2.05 | -0.0216 | 1.35 | 1.11 | 0.905 | 0.0924 | 2.02 | 0.265 | 2.62 | 0.478 | 3.19
3 | TCTGCTTGGTCAACGATGGTCAGCTAATCTGCTA | -0.224 | -0.219 | -0.946 | -0.549 | -0.202 | 0.184 | -0.488 | 0.665 | 1.65 | 0.96 | 0.689 | 0.425 | 0.225 | -0.53 | -0.633 | -0.0602 | -0.841 | 0.401 | -1.62 | 1.17
4 | CGTCCAAGGTCATAGGAGGTCATTGAAGACAGAT | 7.83 | 7.82 | 7.86 | 6.99 | 1.61 | 5.94 | 5.65 | 5.98 | 2.75 | 4.71 | 3.6 | 4.68 | 0.258 | 0.325 | 4.58 | 7.17 | 10 | 6.52 | 2.32 | 5.47
5 | CCGACTGGGGCAACGGTTACCATACTCAGTACGA | -0.245 | -0.501 | -0.164 | -0.317 | -1.33 | 1.25 | 3.08 | 4.07 | 2.04 | 3.93 | 3.8 | 3.87 | -0.196 | -0.486 | 0.34 | -0.591 | -0.155 | -0.576 | -0.579 | 0.784
6 | ATCGTAAGGTCGTGAGGTGAGTATACAGAAAGGC | 3.26 | 2.69 | -0.00472 | 2.14 | 0.775 | 3.87 | 1.99 | 2.39 | 0.777 | 1.55 | 0.0684 | 1.65 | 1.19 | 1.05 | 1.4 | 2.22 | 0.545 | 3.29 | 0.99 | 3.11
7 | ACTAATTGGTCAGCTGAGGTCACACACAATTCGG | 3.46 | 3.25 | 2.59 | 3.68 | 1.15 | 4.06 | 2.17 | 2.77 | 1.23 | 1.88 | 1.58 | 2.86 | 1.1 | 1.2 | 2.75 | 5.67 | 1.67 | 4.72 | 1.56 | 3.91
8 | GCTGCTAGGTCAACTGATGGTCAGCTAAAGCTCG | 4.31 | 3.05 | 0.34 | 2.04 | -0.115 | 3.63 | 2.88 | 3.35 | 0.939 | 2.08 | 4.92 | 4.19 | -0.0375 | -1.12 | 1.55 | 1.66 | -0.596 | 3 | 0.346 | 4.26
9 | AATACAGGGTCCTCGTAGGCCAGAGTACGCACAG | -0.0498 | -0.32 | -0.268 | -0.362 | -0.321 | 0.0293 | 0.721 | -0.0515 | -0.317 | -0.0938 | -0.234 | 0.716 | -0.242 | 0.0325 | -0.0615 | -0.282 | -0.0675 | -0.118 | -0.348 | 0.268
10 | CAAACCAGGTCACGAAAGGTCAAAGTCGAATGAC | 7.94 | 8.2 | 8.63 | 7.45 | 3.02 | 6.66 | 9.2 | 7.84 | 5.15 | 7.6 | 6.74 | 7.37 | 0.599 | 1.79 | 6.46 | 7.33 | 5.57 | 8.04 | 4.58 | 5.74
11 | TAGCCTAGGTCATTGGGCCAGTATAGTACGCATC | 4.22 | 3.49 | 0.558 | 2.36 | 0.375 | 3.82 | 3.56 | 3.65 | 0.801 | 2.75 | 2.86 | 3.89 | 0.41 | 0.0888 | 0.963 | 1.58 | -0.104 | 2.17 | -0.237 | 3.59
12 | TAGCATAGGTCATGCGGGCCAGTATAGTGTCGGC | 5.29 | 5.13 | 0.874 | 3.33 | -0.127 | 5.22 | 4.08 | 4.44 | 0.97 | 3.18 | 1 | 2.48 | 0.261 | -0.165 | 1.08 | 2.83 | 0.0553 | 3.38 | -0.53 | 4.13
13 | CCTTACGGGTAACTCCAGGTTATAGCATCGGAGT | 0.565 | 7.03 | 3.25 | 4.13 | 0.0113 | 0.572 | 0.317 | 0.049 | -0.487 | -0.0126 | 0.404 | 0.565 | 0.241 | -0.665 | 0.705 | 0.705 | 0.14 | 0.64 | 0.018 | 0.315
14 | GCTGCTAGGTTAACTGATGGTCAGCTAAAGCTCG | -0.137 | 1.44 | -0.782 | 0.138 | -0.9 | 0.846 | -0.15 | 0.209 | -0.499 | -0.243 | 2.43 | 1.36 | -1.35 | -0.847 | -0.127 | 0.00634 | -0.91 | 0.512 | -1.49 | 1.54
15 | TCTAGTTGGTCGCGGAGGTCACACACGACGGGTA | 2.99 | 3.17 | 2.21 | 2.94 | 0.671 | 3.61 | 2.02 | 3.04 | 2.94 | 2.83 | 1.54 | 2.37 | 0.402 | 0.328 | 2.9 | 4.16 | 1.42 | 4.39 | 1.29 | 3.38

— the supplement of paper PMC6555819
